# Bim-Mcl-1: inhibitors of Bim peptide binding to Mcl-1, primary screen, biochemical, bead-based flow cytometry, multiplex; Induced myeloid leukemia cell differentiation protein Mcl-1 (Homo sapiens), Q07820; Bim peptide-Mcl-1 binding; inhibition, % at 10 µM; hit rate 0.1% among 190,000; AID 1009, 2008; in the data active means inhibition above about 40%;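 further: 0% = no compound tracer wells and 100% = peptide blocker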
# Target sequence (Q07820 whole entry, looked up): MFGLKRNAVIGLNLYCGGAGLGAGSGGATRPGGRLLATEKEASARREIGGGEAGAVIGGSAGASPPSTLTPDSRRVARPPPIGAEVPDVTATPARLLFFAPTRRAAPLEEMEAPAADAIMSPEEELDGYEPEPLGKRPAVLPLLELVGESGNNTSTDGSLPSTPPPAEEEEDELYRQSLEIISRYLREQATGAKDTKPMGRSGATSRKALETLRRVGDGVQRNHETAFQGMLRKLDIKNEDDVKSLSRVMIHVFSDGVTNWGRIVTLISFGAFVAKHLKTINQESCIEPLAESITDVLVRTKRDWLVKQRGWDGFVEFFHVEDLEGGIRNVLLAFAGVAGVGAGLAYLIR
# Mcl1 Noxa PPI: Mcl-1/Noxa binding inhibitors, primary screen, biochemical, TR-FRET, 1536-well. inhibition, % at 21.7 µM. hit rate 1.5% among 220,000. TR-FRET Mcl-1/Noxa peptide binding, 2 h. Induced myeloid leukemia cell differentiation protein Mcl-1 (Homo sapiens), Q07820. AID 1022, 2008;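 active means compounds that cut the protein-peptide binding signal by more than 50% relative to plate controls in a single-dose test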;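 further: His-tagged Mcl-1 with rhodamine Noxa BH3 peptide and terbium anti-His antibody; 0% = Mcl-1 plus Noxa peptide wells and 100% = peptide-only wells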
# 14-3-3 Bad PPI: inhibitors of 14-3-3 zeta/Bad binding, primary screen, biochemical, TR-FRET, bovine 14-3-3 zeta; AID 781, 2007; hit rate 0.71% among 220,000; 14-3-3 protein zeta/delta (Bos taurus), P63103; inhibition, % at 21.7 µM; TR-FRET 14-3-3zeta/Dy647-pBad peptide displacement, 1 h;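 active means inhibition above about 70%, limit read from the data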;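 further: 0% = full 14-3-3 plus peptide FRET controls and 100% = background without 14-3-3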
# Target sequence (P63103 whole entry, looked up): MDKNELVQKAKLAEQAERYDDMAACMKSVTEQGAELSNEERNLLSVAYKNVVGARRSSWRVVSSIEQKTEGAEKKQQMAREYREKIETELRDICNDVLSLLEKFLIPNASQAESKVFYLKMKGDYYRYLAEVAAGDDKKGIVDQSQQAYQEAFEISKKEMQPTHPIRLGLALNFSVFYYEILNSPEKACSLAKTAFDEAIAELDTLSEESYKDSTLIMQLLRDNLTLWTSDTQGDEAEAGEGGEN
# Mcl1-Bid inh: Mcl-1/Bid binding inhibitors, primary screen, biochemical, TR-FRET, 1536-well; AID 1021, 2008; hit rate 0.97% among 220,000; Induced myeloid leukemia cell differentiation protein Mcl-1 (Homo sapiens), Q07820; inhibition, % at 21.7 µM; TR-FRET Mcl-1/Bid-Dy647 peptide binding;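 active means compounds that cut the binding signal by more than half at the single screening dose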;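 further: His-tagged Mcl-1 with europium anti-His antibody binding Bid BH3 peptide; 0% = Mcl-1 plus peptide wells and 100% = peptide-only wells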
# MCL1 BIM primary: inhibitors of MCL1 binding to BIM-BH3, primary screen, biochemical, fluorescence polarization | Induced myeloid leukemia cell differentiation protein Mcl-1 (Homo sapiens), Q07820 | GST-MCL1 / FITC-Bim-BH3 fluorescence polarization | inhibition, % at 10.9 µM | hit rate 0.68% among 320,000 | AID 2057, 2009;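 active means inhibition above the mean inhibition of all tested compounds plus 3 SD, set per campaign, cut at about 40% in these data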;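 further: 0% = DMSO wells and 100% = unlabeled Bim-BH3 peptide control; higher means more loss of mP so more displacement of Bim peptide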
# * = called active by the depositor; nt = not tested or not shown; ! = not active in a repeat; [ ] = remark or other dose. This is a sample that favours compounds with a hit; in the whole collection about 2.5% have one here.
SMILES,Bim-Mcl-1,Mcl1 Noxa PPI,14-3-3 Bad PPI,Mcl1-Bid inh,MCL1 BIM primary
Cc1ccc(NC(=O)CN2C(=O)S/C(=C\c3ccc(-c4cccc(C(=O)O)c4C)o3)C2=O)cc1C,4,79*,87*,-76,nt
C/C(NCc1cccnc1)=C(\C#N)C(=O)NCc1ccccc1,0,12,71*,-18,7
O=C(N/N=C/c1ccc([N+](=O)[O-])o1)c1cc2c(ccc3ccccc32)o1,3,38,93*,88*,nt
COc1ccc2c(N)c(C(=O)NN)[nH]c2c1,nt,64*,17,-195,3
C=CCn1c(SCC(=O)Nc2cc(NC(C)=O)ccc2OC)nnc1-c1ccccn1,0,21,-5,-13,2
O=C(CNCC1CCCO1)N1CCN(S(=O)(=O)c2ccc3ccccc3c2)CC1 (stereo not given),2,26,73*,15,7
O=C(NCc1ccc(/C=c2\sc3n(c2=O)CCN=3)o1)C(=O)Nc1ccccc1,1,56*,-9,-51,26
CSC1=NSC2=NC(=O)/C(=C/c3coc4ccccc4c3=O)C(=N)N12,18,-56,24,-28,52*
Cc1ccc(N(CC(N)=O)C2SC(=O)NC2=O)cc1 (stereo not given),0,-2,1,-5,10
Cc1cccc(C(=O)N2CCc3cc(-c4nc(NC(=O)Cn5nnc6ccccc6c5=O)sc4C)ccc32)c1,-4,51*,12,67*,7
O=C(N/N=C/c1cccs1)c1cccc2cc[nH]c12,-2,4,1,-34,-2
COc1ccc(C)cc1S(=O)(=O)Nc1ccc(F)cc1,-1,21,14,-3,-4
CC(=O)Cc1ccccc1OCC(=O)O,3,16,1,-16,-6
CCOC(=O)c1c(C)oc2c1c(C(c1ccncc1)N1CCOCC1)c(O)c1ccccc12 (stereo not given),-1,98*,44,82*,13
CC1=NOC(=O)/C1=C\c1ccc(-c2ccc(Cl)cc2Cl)o1,-4,87*,62,88*,nt
COc1cccc(N2C(=O)CC(N3CCc4ccccc43)C2=O)c1 (stereo not given),-2,-6,-19,-30,4
N#CCSc1ccccc1NC(=O)COc1ccc(-c2nnco2)cc1,nt,nt,nt,nt,-20
COc1ccc2oc(-c3ccc(NC(=O)c4ccc(N5CCOCC5)c([N+](=O)[O-])c4)cc3)nc2c1,6,55*,17,-11,-2
CNS(=O)(=O)c1ccc2c3c(cccc13)C(=O)N2C,nt,nt,nt,nt,4
CCOC(=O)N1CCN(c2c(NCCCN(CC)Cc3ccccc3)c(=O)c2=O)CC1,8,77*,-15,-49,3
O=C1CCCC(=O)N1c1ccc(O)cc1,-2,2,-10,-24,3
CCCC1Oc2ccccc2C(=O)N(CC(=O)c2ccc3c(c2)OCCO3)C1=O (stereo not given),nt,nt,nt,nt,-6
COC(=O)c1ccccc1NC(=O)Nc1ccc(Cl)cn1,0,-8,-3,-22,3
CC(=O)C1=C(S(=O)(=O)c2ccc(C)cc2)CS(=O)(=O)C1,0,78*,41,-31,nt
COc1cc(C(CC(=O)N2CCCC2)c2c(OC)cc(OC)c3c(-c4ccccc4)cc(=O)oc23)cc(OC)c1OC (stereo not given),nt,36,21,-49,19
SMILES,Bim-Mcl-1,Mcl1 Noxa PPI,14-3-3 Bad PPI,Mcl1-Bid inh,MCL1 BIM primary
O=[N+]([O-])c1cc(Cl)c(O)c2ncccc12,0,70*,1,-33,nt
c1ccc(-c2nnc(-c3ccco3)o2)cc1,0,-18,5,-9,1
O=C(Nc1ccc2oc(=O)ccc2c1)c1ccc(-c2cccc([N+](=O)[O-])c2)o1,nt,70*,92*,80*,24
COc1cc(/C=N/NC(=O)c2ccc(Cn3cc([N+](=O)[O-])cn3)o2)cc(Br)c1O,0,56*,-10,-23,-4
CCN(CC)CCN1C(=O)C(O)=C(C(=O)c2sc(C)nc2C)C1c1cccnc1 (stereo not given),-3,3,-7,-47,0
COc1ccc(/C=N/n2c(N)nc(-c3ccccc3)c2-c2ccccc2)cc1,-3,48,11,57*,0
CCc1ccc(N=C2NC(=O)/C(=C/c3cc(OC)c(OC)c(OC)c3)S2)cc1,nt,nt,nt,nt,-2
CC(C)Oc1ccc2c(=O)c(-c3ccccc3)coc2c1,-3,44,-9,64*!,10
CCCOC(=O)C1=C(C)N(C)C(=O)NC1c1cc2c(cc1[N+](=O)[O-])OCO2 (stereo not given),1,30,-12,-42,45*
Cc1nc(C)c(C(=O)Nc2nc3c(C)cccc3s2)o1,0,91*,8,-19,37
CC(C)(C)C1CCC(C(=O)OCC(=O)Nc2ccc3[nH]c(=O)[nH]c3c2)CC1 (stereo not given),-1,59*,-1,8,-10
O=C(C1CCCN(S(=O)(=O)c2ccc(F)cc2)C1)N(Cc1cccs1)C1CC1 (stereo not given),0,10,2,5,-6
COc1ccc(C(=O)Nc2ccnn2C2CCN(Cc3ccn[nH]3)CC2)cc1,nt,nt,nt,nt,2
C[C@@H]1NC(=O)c2cc([N+](=O)[O-])cc(I)c2OCC[C@@H](C(N)=O)NC(=O)[C@H](CCC(=O)O)NC1=O,-2,18,11,4,nt
COc1ccccc1CN1CC(C(=O)NCc2cc(C(C)C)no2)CCC1=O (stereo not given),nt,nt,nt,nt,-1
COc1ccc(Cl)cc1NC(=O)N1CCC(C)CC1,-2,-6,-3,-15,10
O=C(Oc1ccc2c(c1)OCO2)c1cc2c(s1)CCC2,-1,57*,-6,-42,7
COC(=O)c1ccc(S(=O)(=O)N2C3CCC2CC(NC(=O)NC2CCCCC2)C3)cc1 (stereo not given),-1,34,-8,-5,1
COC(=O)c1cc(NC(=O)Cn2c(=O)cnc3ccccc32)cc(C(=O)OC)c1,1,27,20,62*,1
NC(=O)CSc1nnc(-c2ccc(S(=O)(=O)N3CCCC3)cc2)n1Cc1ccco1,-7,3,1,-18,-16
O=C(NNC(=O)C12CC3CC(CC(C3)C1)C2)c1ccccc1O,nt,nt,nt,nt,1
COc1cccc(OC)c1C(=O)N1CCN(Cc2ccccc2C(F)(F)F)CC1,-5,26,84*,43,-5
CCOc1ccc(C(=O)Nn2cnnc2)cc1,-3,1,-2,-9,-2
Cc1nc(NC(=O)c2cc3c(s2)CCCCC3)sc1C(=O)N(C)C,-2,0,2,-24,8

# Assay outcomes: PubChem, several laboratories
